# Experimental data published in ChEMBL document CHEMBL3988442, “University of Dundee, Small-Polar-MMV Screening Library” (2021).
# For some assays here: Measured potencies and affinities stand elsewhere.
# Legend:
# Parameters in all cases: scale not given: direction of the effect not stated beside the values
# [1] = target: Protein translocase subunit SecA (Escherichia coli (strain K12)) (UniProt P10408); assay: Assay to Identify E. coli SecA ATPase Inhibitors; assay type: functional; settings: 30 µM
# Chain of Protein translocase subunit SecA (Escherichia coli (strain K12)) (P10408 whole entry): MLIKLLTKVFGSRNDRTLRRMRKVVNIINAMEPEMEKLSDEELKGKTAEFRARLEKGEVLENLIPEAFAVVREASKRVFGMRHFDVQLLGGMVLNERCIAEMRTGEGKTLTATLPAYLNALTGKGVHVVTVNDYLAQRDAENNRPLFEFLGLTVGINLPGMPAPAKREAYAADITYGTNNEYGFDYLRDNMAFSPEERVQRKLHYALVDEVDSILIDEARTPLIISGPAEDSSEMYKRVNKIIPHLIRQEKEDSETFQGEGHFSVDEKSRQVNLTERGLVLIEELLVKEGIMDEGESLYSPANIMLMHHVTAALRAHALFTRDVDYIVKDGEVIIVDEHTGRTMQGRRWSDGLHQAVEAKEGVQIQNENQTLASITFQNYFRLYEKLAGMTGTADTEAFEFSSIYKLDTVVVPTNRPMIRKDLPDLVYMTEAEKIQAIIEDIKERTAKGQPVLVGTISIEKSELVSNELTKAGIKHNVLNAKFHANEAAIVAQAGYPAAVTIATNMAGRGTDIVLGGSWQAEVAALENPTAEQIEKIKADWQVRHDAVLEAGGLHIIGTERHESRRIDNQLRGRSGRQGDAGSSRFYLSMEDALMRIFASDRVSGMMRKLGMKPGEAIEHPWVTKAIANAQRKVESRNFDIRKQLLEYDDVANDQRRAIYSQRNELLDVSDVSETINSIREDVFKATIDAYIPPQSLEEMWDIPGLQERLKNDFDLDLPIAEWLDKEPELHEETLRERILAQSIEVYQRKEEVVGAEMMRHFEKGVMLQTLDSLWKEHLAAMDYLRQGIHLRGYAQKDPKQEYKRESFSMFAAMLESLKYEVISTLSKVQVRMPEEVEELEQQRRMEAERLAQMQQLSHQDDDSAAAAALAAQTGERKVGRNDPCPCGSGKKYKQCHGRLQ
# [2] = target: T1, Ubiquitin-activating enzyme e1, putative (Leishmania donovani (strain BPK282A1)) (UniProt E9BSI1); assay: Leishmania donovani Ubiquitin Activating Enzyme (LdE1); assay type: functional; settings: 30 µM
# T1 sequence (whole entry): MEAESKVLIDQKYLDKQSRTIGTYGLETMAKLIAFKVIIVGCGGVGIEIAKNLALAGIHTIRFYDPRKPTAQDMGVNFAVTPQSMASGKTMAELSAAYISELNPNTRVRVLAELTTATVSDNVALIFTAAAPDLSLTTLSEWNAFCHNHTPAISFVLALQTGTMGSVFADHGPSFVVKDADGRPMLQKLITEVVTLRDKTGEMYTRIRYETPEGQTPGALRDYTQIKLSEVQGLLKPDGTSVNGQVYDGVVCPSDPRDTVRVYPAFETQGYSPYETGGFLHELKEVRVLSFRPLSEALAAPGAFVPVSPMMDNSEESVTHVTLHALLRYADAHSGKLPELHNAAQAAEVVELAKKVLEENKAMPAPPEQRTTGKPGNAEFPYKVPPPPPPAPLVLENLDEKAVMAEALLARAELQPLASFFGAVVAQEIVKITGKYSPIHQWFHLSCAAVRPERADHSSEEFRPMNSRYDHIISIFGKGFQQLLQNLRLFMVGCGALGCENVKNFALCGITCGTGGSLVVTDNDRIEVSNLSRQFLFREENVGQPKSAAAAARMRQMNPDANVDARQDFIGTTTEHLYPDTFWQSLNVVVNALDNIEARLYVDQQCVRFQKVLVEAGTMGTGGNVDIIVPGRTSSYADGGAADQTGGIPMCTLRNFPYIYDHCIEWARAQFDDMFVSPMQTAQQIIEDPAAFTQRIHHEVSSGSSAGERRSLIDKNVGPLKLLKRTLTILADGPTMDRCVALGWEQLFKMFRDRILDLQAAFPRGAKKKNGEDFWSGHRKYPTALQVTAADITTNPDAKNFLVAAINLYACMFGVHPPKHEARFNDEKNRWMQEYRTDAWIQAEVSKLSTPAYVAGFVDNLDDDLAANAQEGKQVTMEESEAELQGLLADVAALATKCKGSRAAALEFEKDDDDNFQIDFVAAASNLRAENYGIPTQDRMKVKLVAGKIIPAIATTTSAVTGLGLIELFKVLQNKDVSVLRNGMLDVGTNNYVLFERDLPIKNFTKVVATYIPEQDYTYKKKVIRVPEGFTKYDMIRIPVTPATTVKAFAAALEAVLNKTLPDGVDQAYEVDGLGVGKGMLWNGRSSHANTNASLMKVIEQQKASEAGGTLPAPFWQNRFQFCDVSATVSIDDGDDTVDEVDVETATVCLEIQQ
# [3] = target: AMP-activated protein kinase, AMPK (Homo sapiens) (UniProt P54646+O43741+P54619+Q9UGJ0+Q9Y478+Q13131+Q9UGI9); assay: AMP-dependent Kinase enzyme assay. An in vitro enzyme assay that detects ADP turnover that is directly proportional to AMPK activity. This uses naive AMPK that is activated during the assay with MK-8722; assay type: functional; settings: 30 µM
# [4] = target: Sialic acid-binding Ig-like lectin 9 (Homo sapiens) (UniProt Q9Y336); assay: Hs-Siglec9 ALPHAscreen SOP 20170721; settings: 10 µM
# Chain of Sialic acid-binding Ig-like lectin 9 (Homo sapiens) (Q9Y336 whole entry): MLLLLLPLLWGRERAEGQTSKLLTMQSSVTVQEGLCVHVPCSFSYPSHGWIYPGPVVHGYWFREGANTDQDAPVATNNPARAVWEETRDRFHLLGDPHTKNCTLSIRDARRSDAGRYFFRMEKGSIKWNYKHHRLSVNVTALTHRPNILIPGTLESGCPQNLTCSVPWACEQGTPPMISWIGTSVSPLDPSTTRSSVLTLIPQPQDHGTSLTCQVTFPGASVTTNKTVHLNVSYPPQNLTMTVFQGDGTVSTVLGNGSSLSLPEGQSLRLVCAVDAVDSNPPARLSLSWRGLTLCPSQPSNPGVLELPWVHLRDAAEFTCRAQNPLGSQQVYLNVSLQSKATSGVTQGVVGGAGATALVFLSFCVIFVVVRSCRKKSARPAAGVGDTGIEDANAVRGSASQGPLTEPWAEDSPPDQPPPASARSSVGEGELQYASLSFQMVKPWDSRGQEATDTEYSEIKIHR
# Trypanosoma cruzi = assay: Trypanosoma cruzi phosphomannomutase and mannose-1-phosphate guanylyltransferase assay; assay type: functional; settings: 10 µM
# [5] = target: T2, Arginase-2, mitochondrial (Homo sapiens) (UniProt P78540); assay: in vitro enzyme assay to detect the production of urea directly proportional to the activity of Arginase II; assay type: functional; settings: 33.3 µM; further: in the data most compounds retested in dose-response had high values
# T2 sequence (whole entry): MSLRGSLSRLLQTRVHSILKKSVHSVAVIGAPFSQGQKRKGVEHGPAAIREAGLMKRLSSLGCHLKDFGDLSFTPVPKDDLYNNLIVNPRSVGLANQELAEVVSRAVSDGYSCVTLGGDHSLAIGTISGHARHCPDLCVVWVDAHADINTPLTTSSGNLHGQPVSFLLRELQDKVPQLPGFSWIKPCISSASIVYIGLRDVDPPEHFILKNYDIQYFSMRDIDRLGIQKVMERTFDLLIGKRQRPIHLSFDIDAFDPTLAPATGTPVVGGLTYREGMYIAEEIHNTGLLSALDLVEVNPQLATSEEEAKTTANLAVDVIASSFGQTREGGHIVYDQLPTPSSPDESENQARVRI
# [6] = target: T3, Proteasome subunit beta (Trypanosoma cruzi) (UniProt O96673); assay: Trypanosoma cruzi proteasome chymotrypsin-like activity (TcProtChymo) assay.; further: in the data most compounds retested in dose-response had high values; assay type: functional; settings: 9.37 µM
# T3 sequence (whole entry): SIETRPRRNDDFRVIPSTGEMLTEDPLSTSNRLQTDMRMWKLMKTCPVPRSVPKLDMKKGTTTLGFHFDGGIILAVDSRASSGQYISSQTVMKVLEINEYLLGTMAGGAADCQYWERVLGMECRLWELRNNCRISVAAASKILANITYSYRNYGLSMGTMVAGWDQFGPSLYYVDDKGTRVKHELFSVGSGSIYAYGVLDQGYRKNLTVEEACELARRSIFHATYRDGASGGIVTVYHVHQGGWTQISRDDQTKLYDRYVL
# Homo sapiens = species on record: Homo sapiens; assay: To identify inhibition of the IFN signalling (Jak-Stat) pathway via expression of an eGFP reporter gene under the control of an IFN-stimulated response element (ISRE) containing MxA promoter.; assay type: functional; settings: 30 µM
# [7] = target: T4, Tyrosyl-tRNA synthetase, putative (Trypanosoma cruzi (strain CL Brener)) (UniProt Q4DSP6); assay: Trypanosoma cruzi tyrosyl tRNA synthetase (TcYRS) _High Tyrosine SOP; assay type: functional; settings: 30 µM; further: in the data most compounds retested in dose-response had high values
# T4 sequence (whole entry): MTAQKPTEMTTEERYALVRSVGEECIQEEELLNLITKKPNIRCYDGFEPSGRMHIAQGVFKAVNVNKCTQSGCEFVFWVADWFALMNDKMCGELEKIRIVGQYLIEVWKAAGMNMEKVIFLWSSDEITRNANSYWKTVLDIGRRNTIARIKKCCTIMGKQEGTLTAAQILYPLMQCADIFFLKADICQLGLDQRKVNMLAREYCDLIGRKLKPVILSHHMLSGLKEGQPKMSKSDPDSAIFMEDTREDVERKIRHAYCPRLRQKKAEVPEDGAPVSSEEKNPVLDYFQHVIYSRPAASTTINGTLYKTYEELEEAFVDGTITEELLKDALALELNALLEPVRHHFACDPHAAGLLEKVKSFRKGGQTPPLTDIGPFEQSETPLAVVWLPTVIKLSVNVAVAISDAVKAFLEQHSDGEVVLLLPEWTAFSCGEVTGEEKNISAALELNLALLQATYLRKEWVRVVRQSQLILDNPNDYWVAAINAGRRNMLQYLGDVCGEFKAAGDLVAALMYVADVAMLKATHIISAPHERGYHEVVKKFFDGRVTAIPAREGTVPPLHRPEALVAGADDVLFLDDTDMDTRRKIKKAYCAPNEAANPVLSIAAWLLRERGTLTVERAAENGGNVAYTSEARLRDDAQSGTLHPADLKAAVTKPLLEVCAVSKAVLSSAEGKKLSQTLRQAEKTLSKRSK
# [8] = target: T4, Tyrosyl-tRNA synthetase, putative (Trypanosoma cruzi (strain CL Brener)); assay: Trypanosoma cruzi tyrosyl tRNA synthetase (TcYRS) SOP; assay type: functional; settings: 30 µM
# [9] = target: Chromo domain-containing protein 1 (Saccharomyces cerevisiae (strain ATCC 204508 / S288c) (Baker's yeast)) (UniProt P32657); assay: ScCHD-1 Enzyme Inhibition Assay; assay type: functional; settings: 30 µM; further: in the data most compounds retested in dose-response had high values
# Chain of Chromo domain-containing protein 1 (Saccharomyces cerevisiae (strain ATCC 204508 / S288c) (Baker's yeast)) (P32657 whole entry, the tested form may be a part): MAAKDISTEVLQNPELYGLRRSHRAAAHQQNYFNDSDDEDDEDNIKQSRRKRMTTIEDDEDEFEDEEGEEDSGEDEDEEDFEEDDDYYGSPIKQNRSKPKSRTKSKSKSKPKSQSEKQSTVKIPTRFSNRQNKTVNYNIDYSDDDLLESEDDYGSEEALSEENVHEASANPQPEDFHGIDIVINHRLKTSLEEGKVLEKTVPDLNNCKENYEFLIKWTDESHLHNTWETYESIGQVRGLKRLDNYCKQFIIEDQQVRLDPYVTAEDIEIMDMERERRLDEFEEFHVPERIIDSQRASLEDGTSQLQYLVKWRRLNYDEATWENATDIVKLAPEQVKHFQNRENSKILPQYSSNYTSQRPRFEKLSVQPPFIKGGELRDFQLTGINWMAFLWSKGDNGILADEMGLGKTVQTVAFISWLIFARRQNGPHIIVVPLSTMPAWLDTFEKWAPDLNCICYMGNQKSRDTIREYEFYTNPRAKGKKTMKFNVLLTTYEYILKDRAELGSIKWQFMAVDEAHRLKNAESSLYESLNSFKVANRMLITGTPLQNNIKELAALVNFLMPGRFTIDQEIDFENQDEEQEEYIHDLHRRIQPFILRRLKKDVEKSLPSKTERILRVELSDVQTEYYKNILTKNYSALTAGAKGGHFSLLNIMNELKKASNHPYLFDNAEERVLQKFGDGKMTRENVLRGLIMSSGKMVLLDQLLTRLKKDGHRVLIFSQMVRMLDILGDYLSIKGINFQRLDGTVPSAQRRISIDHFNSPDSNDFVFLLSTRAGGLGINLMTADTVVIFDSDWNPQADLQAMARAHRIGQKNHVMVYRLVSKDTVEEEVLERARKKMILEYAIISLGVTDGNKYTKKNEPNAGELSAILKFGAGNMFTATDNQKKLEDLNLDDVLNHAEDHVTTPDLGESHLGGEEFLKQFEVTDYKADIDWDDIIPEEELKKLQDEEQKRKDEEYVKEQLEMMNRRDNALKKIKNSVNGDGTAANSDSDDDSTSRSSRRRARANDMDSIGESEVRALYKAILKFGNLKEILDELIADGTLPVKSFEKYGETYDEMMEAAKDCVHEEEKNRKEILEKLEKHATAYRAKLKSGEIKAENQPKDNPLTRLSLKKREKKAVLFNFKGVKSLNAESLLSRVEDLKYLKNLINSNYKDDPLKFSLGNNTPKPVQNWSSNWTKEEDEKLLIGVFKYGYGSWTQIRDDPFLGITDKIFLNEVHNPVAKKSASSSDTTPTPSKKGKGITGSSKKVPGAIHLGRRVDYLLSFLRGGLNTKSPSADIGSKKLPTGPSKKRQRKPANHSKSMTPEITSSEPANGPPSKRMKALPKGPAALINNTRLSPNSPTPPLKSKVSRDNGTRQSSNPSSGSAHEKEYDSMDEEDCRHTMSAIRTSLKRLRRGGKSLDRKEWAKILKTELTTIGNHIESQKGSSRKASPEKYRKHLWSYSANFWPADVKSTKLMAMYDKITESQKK
SMILES,Percent Effect [1] [%],Percent Effect [2] [%],Percent Effect [3] [%],Percent Effect [4] [%],Percent Effect (Trypanosoma cruzi) [%],Percent Effect [5] [%],Percent Effect [6] [%],Percent Effect (Homo sapiens) [%],Percent Effect [7] [%],Percent Effect [8] [%],Percent Effect [9] [%]
CCCOc1cc(C)ccc1NC(=O)NCCC(=O)N(C)C,-4.1,13.7,-1.53,-3,-3.33,4.09,20.6,10.2,6.45,15,-2.56
O=C1CCC2(CCCN(c3ncc(F)cn3)CC2)N1CC1CC1 (configuration not stated),-4,7.79,3.94,5.12,1.08,5.81,12.7,14.5,6.35,16.7,-4.57
CN(Cc1ncc[nH]1)S(=O)(=O)c1cccc(C(=O)N2CCOCC2)c1,-6.58,5.48,4.01,0.744,-1.76,1.82,7.1,0.0404,2.15,7.5,-7.89
Cn1cc(Cl)cc1C(=O)N1CCCN(Cc2cccs2)CC1,-2.72,-10.5,7.51,-1.79,1.32,1.53,-1.34,-3.88,4.41,0,7.24
Cn1cc(CN2CCCC3(CCN(Cc4cccnc4)C3=O)C2)cn1 (configuration not stated),-0.768,21.6,-0.596,-4.91,3.81,7.33,14,-9.12,1.08,12.8,1.58
CC(=O)N1CCCN(C(=O)NCc2ccccn2)CC1,-4.25,0,2.97,0.332,-5.88,3.6,3.81,2.28,1.48,-6.17,9.43
c1cnc2c(c1)cc([C@H]1CCCO1)n2CCN1CCOCC1,-4.11,9.46,14.2,5.59,-0.593,-5.8,3.9,3.93,1.07,11.7,-13.8
Cc1cc(N2CCC3(CCC(=O)N(CC4CC4)C3)CC2)nc(N)n1,-4.29,5.41,-2.2,5.16,-0.88,-1.74,8.15,7.43,9.68,8.64,-3.15
N#Cc1ncn(CCC(=O)Nc2ccc(Cl)cc2F)n1,1.65,8.22,-0.288,4.01,1.39,-1.6,18.4,30.7,11.5,21,-1.18
CC1CN(C)c2ccccc2CN1C(=O)CSc1ccncc1 (configuration not stated),-1.53,11,2.54,1.63,0.783,2.73,2.48,17.3,6.45,7.5,-6.19
Cc1noc(C)c1CCC(=O)N1CCCN(Cc2cscn2)CC1,-1.71,13.2,-5.71,-4.5,-3.76,6.9,21.1,23,8.33,17.1,-10.5
COc1cc2nc(C)n(CC(=O)NCCCN(C)C)c(=O)c2cc1OC,-0.823,20,-6.34,-3.21,4.13,-2.99,17.4,12.2,6.35,15.4,-9.62
Cc1nc(C)n(CC2CCCN(CC(=O)Nc3nncs3)C2)n1 (configuration not stated),-2.17,-2.63,3.08,5.75,-2.26,-1.15,4.84,-3.5,1.47,0,-0.768
O=C(c1cnc(-c2ccco2)s1)N1CCCC1Cn1cccn1 (configuration not stated),-4.62,3.8,8.45,0.321,2.97,1.5,9.09,13,7.29,5.06,0.437
Cc1cnccc1N1CCCN(C(=O)CCCS(N)(=O)=O)CC1,-2.12,5.48,6.21,1.68,1.37,15.4,8.87,-6.07,2.15,12.5,0.551
Cc1noc(C(C)C)c1C(=O)N1CCCN(Cc2cscn2)CC1,-4.04,18.2,-1.96,-7.63,2.25,-0.632,15.6,0.184,7.62,21.2,-23.9
CO[C@H]1CCN(c2ncccn2)[C@H]1Cc1ccccc1,1.4,2.6,-1.1,7.23,-3.25,-13.8,16,13.8,5.38,8.64,-1.72
COCC(=O)N1Cc2cnc(Cc3ccc(OC)cc3)nc2C1,-5.39,5.48,-2.68,-3.21,0.392,3.64,10.3,1.33,8.6,15,-4.76
CCN1CCC2(CC1)CC(NC(=O)N(C)C)c1cc(C)ccc12 (configuration not stated),-2.37,16,4.2,0.476,3.28,-52.9,14.4,-15.2,8.33,-50,-7.48
CC(O)CN1CCC(CNCc2cccc(OC(C)C)c2)CC1 (configuration not stated),-8.77,8.11,-23.9,28.4,8.21,-9.22,1.26,9.15,6.4,23.5,-14.8
O=C(CN(Cc1cccnc1)CC1CCCO1)Nc1ccc(F)cc1 (configuration not stated),-3.61,2.74,1.19,0.415,-2.35,-1.82,10.3,5.96,0,0,0.815
COCc1cc(O)nc(C2CCCN(Cc3cc(OC)ccc3F)C2)n1 (configuration not stated),-7.04,1.35,4.88,5.64,-3.56,-2.09,-0.312,16.7,-2.15,-1.3,-9.01
